Where “and” joins values, the source holds several entries; their conditions need not be identical. Identical values can stand only once.

18 molecules from PubChem BioAssay can be followed below.

The first assay in a line: viability loss with induced miR-34 in A549 – imaging, A549 dox-inducible miR-34, nuclei and caspase counts, primary screen (AID 1347080). Also: test concentration not given here. The conditions noted are these: A549 miR-34 inducible, Hoechst nuclei count, 48 h; measured here: relative caspase fold change +Dox/-Dox.
`O=C1C(CCS(=O)c2ccccc2)C(=O)N(c2ccccc2)N1c1ccccc1` (stereo unspecified): the fold change was 1.95 and 1.38 and 4.04.
Regarding `CN(C)CCOC(c1ccc(Cl)cc1)c1ccccn1` (stereo unspecified), the fold change is 1.31 and 1.4 and 2.86.
Same read-out and setting: in the case of `N[C@@H](C(=O)N[C@@H]1C(=O)N2C(C(=O)O)=C(Cl)CS[C@H]12)c1ccccc1` it was 1.88 and 4.52.
For `Nc1ncn([C@@H]2O[C@H](CO)[C@@H](O)[C@H]2O)c(=O)n1`, the fold change is 3.44 and 3.26 and 2.98.
On to `NCc1ccc(S(N)(=O)=O)cc1`, for which the fold change was 2.25 and 1.29 and 0.783.
On to `Cc1ncc([N+](=O)[O-])n1CC(C)O` (stereo unspecified), for which the fold change is 1.68 and 0.635 and 1.41.
Regarding `CN1CCCC(n2nc(Cc3ccc(Cl)cc3)c3ccccc3c2=O)CC1` (stereo unspecified), the fold change is 1.32 and 0.694 and 6.18.
Take `NS(=O)(=O)c1cc2c(cc1C(F)(F)F)NC(Cc1ccccc1)NS2(=O)=O` (stereo unspecified): the fold change was 3.31 and 1.41 and 3.71.
Same read-out and setting: in the case of `COC1=CC(=O)C[C@@H](C)[C@]12Oc1c(Cl)c(OC)cc(OC)c1C2=O` it was 2.5 and 0.98 and 2.02; in that of `COc1ccc(OC)c(C(O)CNC(=O)CN)c1` (stereo unspecified), 2.18 and 0.75 and 3.91; in that of `OC(CCN1CCCC1)(c1ccccc1)C1CCCCC1` (stereo unspecified), 1.12 and 3.13 and 3.87.
Regarding `C/C=C/C(=O)N(CC)c1ccccc1C`, the fold change was 1.68 and 2.74 and 1.41.
For the molecule `CCCCCCNC(=O)n1cc(F)c(=O)[nH]c1=O`, the fold change is 1.38 and 0.815.
Regarding `CN(C)CCc1c[nH]c2ccc(C[C@H]3COC(=O)N3)cc12`, the fold change was found to be 1.39.
The same measure, in the same setting: in the case of `Cc1onc(-c2c(Cl)cccc2Cl)c1C(=O)N[C@@H]1C(=O)N2[C@@H]1SC(C)(C)[C@@H]2C(=O)O` it was 0.333 and 1.39 and 0.886; in that of `CO[C@@]1(NC(=O)Cc2cccs2)C(=O)N2C(C(=O)O)=C(COC(N)=O)CS[C@@H]21`, 8.44 and 1.64 and 2.66; in that of `CC(C)(C)NCC(O)COc1cccc2c1C[C@H](O)[C@H](O)C2` (stereo partly specified), 2.62 and 3.63.
For `O=S(=O)(O)CCS`, the fold change was 3.36 and 0.596 and 4.13.

Staying with this assay, now noted: A549 miR-34 inducible, Hoechst nuclei count, 48 h; measured here: total cells with miR-34 induction; stronger effect = lower value.
As to `O=C1C(CCS(=O)c2ccccc2)C(=O)N(c2ccccc2)N1c1ccccc1` (stereo unspecified), the cell count is 11300 and 8240 and 10300.
As for `CN(C)CCOC(c1ccc(Cl)cc1)c1ccccn1` (stereo unspecified), the cell count was 9280 and 8230 and 11400.
Regarding `N[C@@H](C(=O)N[C@@H]1C(=O)N2C(C(=O)O)=C(Cl)CS[C@H]12)c1ccccc1`, the cell count was 8220 and 11700.
As for `Nc1ncn([C@@H]2O[C@H](CO)[C@@H](O)[C@H]2O)c(=O)n1`, the cell count is 1630 and 1960 and 3690.
Turning to `NCc1ccc(S(N)(=O)=O)cc1`, the cell count is 11100 and 8530 and 11400.
Same read-out and setting: in the case of `Cc1ncc([N+](=O)[O-])n1CC(C)O` (stereo unspecified) it was 9430 and 9630 and 9650; in that of `CN1CCCC(n2nc(Cc3ccc(Cl)cc3)c3ccccc3c2=O)CC1` (stereo unspecified), 5140 and 8770 and 9440; in that of `NS(=O)(=O)c1cc2c(cc1C(F)(F)F)NC(Cc1ccccc1)NS2(=O)=O` (stereo unspecified), 10000 and 8170 and 11600.
Turning to `COC1=CC(=O)C[C@@H](C)[C@]12Oc1c(Cl)c(OC)cc(OC)c1C2=O`, the cell count is 6100 and 6900 and 8710.
Same read-out and setting: in the case of `COc1ccc(OC)c(C(O)CNC(=O)CN)c1` (stereo unspecified) it was 9350 and 8590 and 11100.
Consider `OC(CCN1CCCC1)(c1ccccc1)C1CCCCC1` (stereo unspecified), for which the cell count was 10200 and 8600 and 10900.
As for `C/C=C/C(=O)N(CC)c1ccccc1C`, the cell count is 8830 and 11400 and 8670.
Take `CCCCCCNC(=O)n1cc(F)c(=O)[nH]c1=O`: the cell count is 3390 and 2360.
As for `CN(C)CCc1c[nH]c2ccc(C[C@H]3COC(=O)N3)cc12`, the cell count amounted to 11600.
Consider `Cc1onc(-c2c(Cl)cccc2Cl)c1C(=O)N[C@@H]1C(=O)N2[C@@H]1SC(C)(C)[C@@H]2C(=O)O`, for which the cell count was 10400 and 7750 and 11800.
`CO[C@@]1(NC(=O)Cc2cccs2)C(=O)N2C(C(=O)O)=C(COC(N)=O)CS[C@@H]21`: the cell count was 10400 and 9040 and 11300.
As for `CC(C)(C)NCC(O)COc1cccc2c1C[C@H](O)[C@H](O)C2` (stereo partly specified), the cell count is 10500 and 11100.
The same measure, in the same setting: in the case of `O=S(=O)(O)CCS` it was 9790 and 9090 and 11400.
